Measurements published in PubChem BioAssay (NCI).
Values joined by “and” are separate entries in the source; they are usually repeats but may differ in a detail not shown here. Equal values may be shown once. Compounds without any hit were thinned out: in the full panel of roughly 83,000, 20% have a hit.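 Compound tested at a single concentration for 48 hours in 96-well plates; a percent growth value below 10 was scored as active.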 Active and inactive are the calls of the source.

test system: CCRF-CEM leukemia; assay: NCI-60 one-dose screen, 48 h (100 = growth as untreated, 0 = no growth, -100 = all killed); details: 10 µM unless noted

| Structure (SMILES) | growth |
| --- | --- |
| N#Cc1ccc(/C=C/C(=O)c2ccccc2)cc1 | 17.6% (inactive) and 3.61% (active) |
| COc1ccc(COC=O)cc1 | 103% (inactive) |
| O=[N+]([O-])c1ccc(N/N=C/C2CCCCCC2)c([N+](=O)[O-])c1 | 51.6% (inactive) |
| COC(=O)C(Cc1cn(C(C)=O)c2ccccc12)P(=O)(OC)OC (stereo not given) | 110% (inactive) |
| CCOCCC(=O)O | 98.9% (inactive) |
| Cc1ccc(N)cc1S(=O)(=O)O | 60.6% (inactive) and 109% (inactive) |
| CCOC(=O)c1ccc(C(=N)N)cc1 | 103% (inactive) |
| Cc1cc(-c2ccc(N=Nc3c(C)nn(-c4ccc(S(=O)(=O)O)cc4)c3O)c(C)c2)ccc1N=Nc1ccc(O)c(C(=O)O)c1 | 99.4% (inactive) |
| CC(=O)c1cccc(OC(=O)c2ccccc2)c1 | 97.8% (inactive) |
| O=C(O)/C=C/C=C/c1ccccc1 | 102% (inactive) and 95.1% (inactive) |
| CCOC(=N)c1ccc(C(=N)OCC)cc1 | 107% (inactive) |
| CN(C)C(=N)N=C(N)N | 79.9% (inactive) |
| N=C(N=C(N)N)N1CCOCC1 | 107% (inactive) and 93.8% (inactive) |
| COc1cc([C@@H]2c3cc4c(cc3[C@H](O)[C@H]3COC(=O)[C@@H]23)OCO4)cc(OC)c1OC | 17.4% (inactive) and 0.767% (active) |
| S=c1ccc2ccccc2[nH]1 | 103% (inactive) and 101% (inactive) |
| Clc1ccc(/C=C/c2ccc3ccccc3n2)cc1 | 8.05% (active) and 97.1% (inactive) and 89.3% (inactive) |
| COc1ccc(CCl)c(C)c1OC | 97.3% (inactive) |
| O=C1c2ccccc2C(c2ccccc2)C1c1ccccc1 (stereo not given) | 72.2% (inactive) |

| Structure (SMILES) | growth |
| --- | --- |
| COc1ccc2oc3c(ccc[n+]3C)c(=O)c2c1 | 110% (inactive) |
| CCc1ccccc1-n1[nH]c(C)c(C=N)c1=O | 102% (inactive) |
| N#Cc1c[nH]n2ccnc12 | 109% (inactive) |
| CCCCCc1cc[n+](CC(=O)c2ccccc2)cc1 | 92.2% (inactive) and 99.4% (inactive) |
| O=[N+]([O-])c1ccc(N2CCN=N2)cc1 | 91.2% (inactive) |
| CCOc1ccc(/C=C\C(=O)O)cc1 | 96% (inactive) |
| O=C(c1ccc(Cl)cc1)C1C(c2ccccc2)C1[N+](=O)[O-] (stereo not given) | 103% (inactive) |
| CNc1ccc(O)cc1 | 101% (inactive) and 110% (inactive) |
| O=C1c2cccnc2-c2ncccc21 | 106% [100 µM] (inactive) |
| Cc1cc(NC(=O)NC(=O)c2ccccc2N(C)C)ccc1Oc1ncc(Br)cn1 | 4.54% (active) and 17.5% (inactive) |
| CC(C)(C)C1=CC(=O)C(C(C)(C)C)=CC1=O | 96.1% (inactive) and 97.9% (inactive) |
| OCc1ccccc1F | 83.9% (inactive) |
| O=C(O)C1CSCN1 (stereo not given) | 100% (inactive) and 121% (inactive) |
| O=[N+]([O-])c1cccc(N=Cc2ccccc2)c1 | 95.7% (inactive) |
| Cc1cc(O)c(C(C)C)cc1N=O | 90.3% (inactive) |
| CS(=O)(=O)OCC1NC(=O)C(COS(C)(=O)=O)NC1=O (stereo not given) | 82.4% (inactive) and 74.2% (inactive) |
| O=C(O)c1cccc(Br)c1 | 99.7% (inactive) and 101% (inactive) |

test system: MOLT-4 leukemia; assay: as above; details: 10 µM unless noted

| Structure (SMILES) | growth |
| --- | --- |
| N#Cc1ccc(/C=C/C(=O)c2ccccc2)cc1 | -35.1% (active) and 29.4% (inactive) |
| COc1ccc(COC=O)cc1 | 102% (inactive) |
| O=[N+]([O-])c1ccc(N/N=C/C2CCCCCC2)c([N+](=O)[O-])c1 | 77.3% (inactive) |
| COC(=O)C(Cc1cn(C(C)=O)c2ccccc12)P(=O)(OC)OC (stereo not given) | 108% (inactive) |
| Cc1ccc(N)cc1S(=O)(=O)O | 94.4% (inactive) |
| CCOC(=N)c1ccc(C(=N)OCC)cc1 | 111% (inactive) |
| CN(C)C(=N)N=C(N)N | 95.6% (inactive) and 131% (inactive) |
| COc1cc([C@@H]2c3cc4c(cc3[C@H](O)[C@H]3COC(=O)[C@@H]23)OCO4)cc(OC)c1OC | 13.5% (inactive) and 4.58% (active) |
| O=C1C=CC(=O)N1Cc1ccco1 | 79.5% (inactive) |
| S=c1ccc2ccccc2[nH]1 | 93.3% (inactive) and 100% (inactive) |
| Clc1ccc(/C=C/c2ccc3ccccc3n2)cc1 | 30.9% (inactive) and 41.9% (inactive) and 76% (inactive) |
| COc1ccc(CCl)c(C)c1OC | 104% (inactive) |
| O=C1c2ccccc2C(c2ccccc2)C1c1ccccc1 (stereo not given) | 87.8% (inactive) |
| COc1ccc2oc3c(ccc[n+]3C)c(=O)c2c1 | 103% (inactive) |
| CCc1ccccc1-n1[nH]c(C)c(C=N)c1=O | 117% (inactive) |
| C/C=C/C(=O)OCCCCCCCCCCCC | 83.1% (inactive) |
| N#Cc1c[nH]n2ccnc12 | 109% (inactive) |
| CCCCCc1cc[n+](CC(=O)c2ccccc2)cc1 | 104% (inactive) and 109% (inactive) |
| O=[N+]([O-])c1ccc(N2CCN=N2)cc1 | 90.8% (inactive) |
| CCOc1ccc(/C=C\C(=O)O)cc1 | 92% (inactive) |
| O=C(c1ccc(Cl)cc1)C1C(c2ccccc2)C1[N+](=O)[O-] (stereo not given) | 83.7% (inactive) |
| CNc1ccc(O)cc1 | 110% (inactive) and 129% (inactive) |
| Cc1cc(NC(=O)NC(=O)c2ccccc2N(C)C)ccc1Oc1ncc(Br)cn1 | 19.5% (inactive) and 26.5% (inactive) |
| CC(C)(C)C1=CC(=O)C(C(C)(C)C)=CC1=O | 83.4% (inactive) and 105% (inactive) |
| OCc1ccccc1F | 91.8% (inactive) |
| O=C(O)C1CSCN1 (stereo not given) | 75.9% (inactive) and 106% (inactive) |
| O=[N+]([O-])c1cccc(N=Cc2ccccc2)c1 | 87.4% (inactive) |
| Cc1cc(O)c(C(C)C)cc1N=O | 98.1% (inactive) |
| CS(=O)(=O)OCC1NC(=O)C(COS(C)(=O)=O)NC1=O (stereo not given) | 91.6% (inactive) and 69% (inactive) |
| CCCC(=O)Oc1ccc2ccccc2c1 | 92.3% (inactive) |
